Experimental findings from PubChem BioAssay (Tox21) are described below.

The structures appear in SMILES notation. Several values for one entry are separate records, joined by “and”; a condition that tells them apart may be missing. Equal entries are not always repeated. Records with an inconclusive call do not appear. Some compounds were tested as several samples or in several runs, with calls that do not always agree. Activity calls are given as the source filed them. Unless noted, the call rests on the fitted dose curve; in most records, active means well fitted curve in the direction sought with a large enough effect in the repeat runs; inconclusive means weak or mixed curves; inactive means no such curve, though single readings can be large; an effect the other way counts as inactive or inconclusive.

Test [1] in a line: qHTS assay to identify small molecule agonists of the constitutive androstane receptor (CAR) signaling pathway - cell viability counter screen (AID 1224836). Further: nearly all actives have a fitted effect of over 45% in size. An outline of the steps:
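23 h treatment, 37 C, 5% CO2. Cell line: HepG2 stably expressing hCAR with a CYP2B6-2.2kb construct. Co-treatment: PK11195, 0.75 uM final. Read-out: CellTiter-Fluor fluorescence intensity.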

The target of test [2] is Nuclear receptor subfamily 1 group I member 3 (Homo sapiens) (UniProt Q14994). Put plainly: qHTS assay to identify small molecule antagonists of the constitutive androstane receptor (CAR) signaling pathway (AID 1224838).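 Further: HepG2 cells stably expressing hCAR with CYP2B6 luciferase reporter stimulated by CITCO; nearly all actives have a fitted effect of over 40% in size.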 A digest of the protocol:
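Quantitative HTS in double-stable HepG2-CYP2B6-hCAR cells. After 4 h plating, cells get compound (15 concentrations) and CITCO at 50 nM final, incubate 24 h at 37 C, then ONE-Glo luminescence is read.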
On the technique in general: Quantitative high-throughput screening tests each substance at several concentrations.

The target is the same in test [3]. Put plainly: qHTS assay to identify small molecule agonists of the constitutive androstane receptor (CAR) signaling pathway (AID 1224839).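 Further: HepG2 cells stably carrying human CAR and a CYP2B6 luciferase reporter; nearly all actives have a fitted effect of over 15% in size.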 A digest of the protocol:
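Compounds tested at 15 concentrations on HepG2 cells stably harbouring hCAR and CYP2B6-2.2kb reporter constructs, co-treated with PK11195 (0.75 uM final), 24 h at 37 C; luminescent reporter signal quantified.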

Test [4] is described as follows: qHTS assay to identify small molecule antagonists of the estrogen related receptor signaling pathway with the pleiotropic PPARgamma coactivator (PGC) from Tox21 10K library - cell viability counter screen (AID 1224840; active means well fitted cell-killing curve with a large enough effect in the repeat runs, not every such curve was filed as active; further: nearly all actives have a fitted effect of over 40% in size; further: potency means the concentration at half of the fitted maximal effect). An outline of the steps: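 Compounds in DMSO, alongside positive and negative controls, were pinned onto PGC/ERR cells (2,000 per well). Exposure lasted 17.5 hours at 37 C, followed by a 30-minute CellTiter-Fluor incubation and fluorescence reading.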

Test [5] is described as follows: qHTS assay to identify small molecule antagonists of the estrogen related receptor signaling pathway with the pleiotropic PPARgamma coactivator (PGC) from Tox21 10K library (AID 1224841; call rule not given here; further: actives are mostly falling curves and most rising ones were filed inactive; nearly all actives have a fitted effect of over 50% in size; further: potency means the concentration at half of the fitted maximal effect). An outline of the steps: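 Compound exposure ran 18 hours at 37 C in PGC/ERR cells (2,000/well) that had first rested 6 hours in a 37 C/5% CO2 incubator. Luciferase activity was then detected with One-Glo after a 30-minute room-temperature step.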

Test [6] in a line: qHTS assay to identify small molecule agonists of the estrogen related receptor signaling pathway with the pleiotropic PPARgamma coactivator (PGC) from Tox21 10K library (AID 1224842). Further: nearly all actives have a fitted effect of over 15% in size. A digest of the protocol:
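Luminescence from One-Glo (30 min, room temperature) measured after PGC/ERR cells had 18 h at 37 C with pinned compound (23 nL in DMSO). Cells had been seeded at 2,000 per well and pre-incubated 6 h.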

In test [7] the target is Thyrotropin receptor (Homo sapiens) (UniProt P16473). Put plainly: qHTS assay to identify small molecule agonists of the thyroid stimulating hormone receptor (TSHR) signaling pathway (AID 1224843; calls by dose curve; further: nearly all actives have a fitted effect of over 45% in size). An outline of the steps:
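Screening of the Tox21 10K collection used HEK293 cells engineered with TSHR at 800 cells per well. After a 30-min room-temperature compound exposure, HTRF cAMP reagents were added and fluorescence recorded 1 h later.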

A short description of test [8]: qHTS assay to identify small molecule agonists of H2AX (AID 1224845; active means well fitted activation curve with a large enough effect in the signal ratio in the repeat runs, not every such curve was filed as active; the % refers to the signal ratio; further: potency means the concentration at half of the fitted maximal effect). A digest of the protocol:
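Phospho-H2AX Ser139 measured by HTRF (ex 320 nm; em 665 and 620 nm) after 24 hr antibody incubation. Compounds, 15 concentrations, 0.76% DMSO, were applied to CHO-K1 cells for 3hr at 37C before lysis.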

Test [9] is described as follows: qHTS assay to identify small molecule agonists of the hypoxia (HIF-1) signaling pathway (AID 1224846; active means well fitted activation curve with a large enough effect in the signal ratio in the repeat runs, not every such curve was filed as active; the % refers to the signal ratio). A digest of the protocol:
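Measured by blue/green FRET after loading CCF4-AM: beta-lactamase expressed from a hypoxia response element in ME-180 cells. Test agents were delivered in DMSO and left 17 hrs; cells had been plated 5 hrs earlier in low-serum (0.5% dialyzed FBS) medium.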

Test [10] can be described thus: qHTS assay to identify small molecule antagonists of the estrogen related receptor (ERR) signaling pathway from Tox21 library (AID 1224848). Further: nearly all actives have a fitted effect of over 50% in size. Further: potency means the concentration at half of the fitted maximal effect. A digest of the protocol:
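Antagonist-mode screen of the Tox21 10K library in an NTP-provided ERR reporter cell line; 18 h compound exposure at 37 C, luminescence measured with ONE-Glo.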

The nature of test [11]: qHTS assay to identify small molecule agonists of the estrogen related receptor (ERR) signaling pathway from Tox21 library (AID 1224849; calls by dose curve; further: nearly all actives have a fitted effect of over 15% in size). As to conditions: ERR reporter cell line, ONE-Glo luciferase, 18 h. An outline of the steps: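 We plated ERR reporter cells, waited 6 h, added compounds in DMSO by pin tool and incubated them 18 h at 37 C. ONE-Glo was then added and luminescence read after 30 min.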

The nature of test [12]: qHTS RealTime-Glo MT Cell Viability Assay in HepG2 cells - 24 hour (AID 1224867). Further: nearly all actives have a fitted effect of over 50% in size. Further: potency means the concentration at half of the fitted maximal effect. A digest of the protocol: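 HepG2 suspension premixed with RealTime-Glo reagents is plated at 600 cells per well and left 5 h at 37 C/5% CO2. Compounds in DMSO then go in, and bioluminescence reflecting viable cell number is recorded over 40 h.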
Test [13] can be described thus: A CellTox Green Cytotoxicity Assay to monitor cytotoxicity in HEK293 cells - 0 hour (AID 1224869). Further: nearly all actives have a fitted effect of over 50% in size. A digest of the protocol: (§1)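 Each value comes from one timepoint of a single continuous run in which HEK293 cells with CellTox Green were exposed to compound for up to 40 h at 37 C, dye fluorescence rising with cell death.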
The nature of test [14]: qHTS RealTime-Glo MT Cell Viability Assay in HepG2 cells - 40 hour (AID 1224870). Further: nearly all actives have a fitted effect of over 50% in size. A digest of the protocol: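 Real-time viability: cells seeded at 600 per well together with NanoLuc and cell-permeant prosubstrate, compounds added after 5 h incubation. Luminescence tracked at 0, 8, 16, 24, 32 and 40 h of exposure.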
Test [15] can be described thus: A CellTox Green Cytotoxicity Assay to monitor cytotoxicity in HEK293 cells - 40 hour (AID 1224871). Further: nearly all actives have a fitted effect of over 45% in size. Further: potency means the concentration at half of the fitted maximal effect. A digest of the protocol:
as §1

Test [16] can be described thus: qHTS RealTime-Glo MT Cell Viability Assay in HEK293 cells - 16 hour (AID 1224872). A digest of the protocol: (§2)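 Reads taken at 0, 8, 16, 24, 32 and 40 h from the same wells. HEK293 cells (600/well) carried RealTime-Glo reagents from seeding, with compound added after a 5 h settle at 37 C.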
Test [17] in a line: qHTS assay to identify small molecule agonists of H2AX - cell viability counter screen (AID 1224847; calls by dose curve; further: top concentration of the series differs between compounds; nearly all actives have a fitted effect of over 30% in size). An outline of the steps: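 Compounds tested at 15 concentrations were incubated 3 hr at 37C with wild-type CHO-K1 cells; cellular ATP-based luminescence (CellTiter-Glo) indicated viability.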
Test [18] is described as follows: qHTS assay to identify small molecule antagonists of the constitutive androstane receptor (CAR) signaling pathway - cell viability counter screen (AID 1224837). Further: nearly all actives have a fitted effect of over 45% in size. An outline of the steps:
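Fluorescence from CellTiter-Fluor served as the viability signal. Human hepatoma HepG2 cells stably bearing hCAR and CYP2B6-2.2kb received compound plus CITCO (50 nM final) for 23 hr.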

The nature of test [19]: qHTS assay to identify small molecule agonists of the hypoxia (HIF-1) signaling pathway - cell viability counter screen (AID 1224844; calls by dose curve; further: nearly all actives have a fitted effect of over 50% in size; further: potency means the concentration at half of the fitted maximal effect). A digest of the protocol: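 Luminescent ATP content (CellTiter-Glo, 30 min, room temperature) served as the viability measure in HRE-bla ME-180 cells exposed to compounds for 17 hrs in low-serum medium (0.5% dialyzed FBS).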
Test [20] can be described thus: qHTS RealTime-Glo MT Cell Viability Assay in HEK293 cells - 32 hour (AID 1224868). Further: nearly all actives have a fitted effect of over 50% in size. Further: potency means the concentration at half of the fitted maximal effect. An outline of the steps: as §2
On the % scale 0 is the no-effect control and ±100 the full control effect.

Sequence of Nuclear receptor subfamily 1 group I member 3 (Homo sapiens) (Q14994 whole entry, looked up): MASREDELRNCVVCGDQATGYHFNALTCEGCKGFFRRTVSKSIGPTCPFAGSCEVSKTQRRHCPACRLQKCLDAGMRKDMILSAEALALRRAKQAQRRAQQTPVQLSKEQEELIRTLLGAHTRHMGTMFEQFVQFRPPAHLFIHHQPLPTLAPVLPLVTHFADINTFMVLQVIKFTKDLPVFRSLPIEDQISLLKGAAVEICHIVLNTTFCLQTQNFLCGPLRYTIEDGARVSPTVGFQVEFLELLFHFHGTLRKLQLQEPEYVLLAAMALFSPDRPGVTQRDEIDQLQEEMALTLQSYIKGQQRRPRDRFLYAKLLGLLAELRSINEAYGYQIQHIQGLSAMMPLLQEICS
Sequence of Thyrotropin receptor (Homo sapiens) (P16473 whole entry, looked up): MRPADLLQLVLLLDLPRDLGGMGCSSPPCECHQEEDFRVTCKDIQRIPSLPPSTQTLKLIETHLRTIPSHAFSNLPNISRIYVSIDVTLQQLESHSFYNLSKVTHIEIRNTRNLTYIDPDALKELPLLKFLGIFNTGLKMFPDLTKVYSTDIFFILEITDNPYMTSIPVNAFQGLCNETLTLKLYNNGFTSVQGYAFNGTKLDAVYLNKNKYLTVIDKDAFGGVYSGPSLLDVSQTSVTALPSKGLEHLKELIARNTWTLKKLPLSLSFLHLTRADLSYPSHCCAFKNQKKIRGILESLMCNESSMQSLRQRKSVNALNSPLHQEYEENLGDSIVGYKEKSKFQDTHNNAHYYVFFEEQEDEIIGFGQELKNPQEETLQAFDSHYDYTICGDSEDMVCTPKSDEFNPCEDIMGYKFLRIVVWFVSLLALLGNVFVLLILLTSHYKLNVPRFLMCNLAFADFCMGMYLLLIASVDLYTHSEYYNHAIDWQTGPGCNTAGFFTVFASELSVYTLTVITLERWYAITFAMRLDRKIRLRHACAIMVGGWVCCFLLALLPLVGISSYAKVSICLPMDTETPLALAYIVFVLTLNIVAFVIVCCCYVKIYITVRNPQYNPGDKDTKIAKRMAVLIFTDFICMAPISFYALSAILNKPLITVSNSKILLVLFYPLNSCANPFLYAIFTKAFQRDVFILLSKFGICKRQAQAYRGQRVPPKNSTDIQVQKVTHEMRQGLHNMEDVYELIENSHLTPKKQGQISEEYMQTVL

`CCCCOCCOC(=O)c1ccccc1C(=O)OCCOCCCC`: the Potency entry in [1], in [2], in test [3], in test [4], in test [6] and in test [7] was “inactive” in each case. Also, the Potency entry in [8], in [9], in test [12], in test [13], in test [14] and in test [15] was “inactive” in each case. Besides, the Potency result in test [16] was “inactive”. Moreover, the Potency in test [5] was 16.9 µM (active) and inactive; in test [10] it was 26.7 µM (active) and 30.6 µM (active). Moreover, the activity change, positive = activation in test [11] (at 92.4 µM (top of the series)) is -34.9% (inactive) and -38.2% (inactive).

Regarding `CCCCC/C=C/CC1CC(=O)OC1=O` (configuration not stated), the Potency result in test [1], in [2], in test [3], in test [4], in [5] and in [7] was “inactive” each time. Moreover, the Potency entry in test [8], in test [9], in [17], in test [10], in test [12] and in [13] was “inactive” throughout. For the same molecule, the Potency entry in test [14], in [15] and in test [16] was “inactive” in each case. Moreover, the activity change, positive = activation in test [11] (at 92.4 µM (top of the series)) is 5.46% (inactive).

Turning to `CC1COc2c(N3CCN(C)CC3)c(F)cc3c(=O)c(C(=O)O)cn1c23` (configuration not stated), the Potency result in test [1], in test [18], in [4], in [7], in test [19] and in [8] was “inactive” each time. Besides, the Potency result in [17], in [13] and in test [15] was “inactive” in each case.

`O=C(O)Cn1cnnn1`: the Potency entry in [1], in test [2], in [4], in [5], in test [6] and in test [7] was “inactive” each time. The Potency entry in test [8], in [9], in test [10], in test [12], in test [20] and in test [13] was “inactive” each time. Also, the Potency entry in [14], in test [15] and in test [16] was “inactive” each time. Besides, the activity change, positive = activation in test [11] (at 42.5 µM (top of the series)) was 4% (inactive).

On to `C=CC(=O)OCCCCCCOC(=O)C=C`, for which the Potency entry in [1], in test [2], in test [3], in test [5], in [7] and in test [10] was “inactive” each time. In addition, the Potency entry in test [13] and in test [14] was “inactive” throughout. Besides, the Potency was 48.6 µM (active) in [4]; 114 µM (active) in [8]; “inactive and 43.6 µM (active)” in [12]; 49 µM (active) in test [20]; 54.9 µM (active) in test [15]. The activity change, positive = activation in test [11] (at 92.4 µM (top of the series)) is -0.87% (active) and -57.5% (active).

As for `CC(C)CCOCc1ccccc1`, the Potency entry in [1], in test [2], in test [3], in [4], in test [5] and in test [6] was “inactive” in each case. Moreover, the Potency result in test [7], in test [19], in test [8], in test [9], in test [17] and in test [10] was “inactive” in each case. For the same molecule, the Potency result in test [12], in test [20], in test [13], in test [14], in [15] and in test [16] was “inactive” throughout. In test [11] (at 92.4 µM (top of the series)), the activity change, positive = activation was 4.72% (inactive).

`C=C(C)C(=O)O`: the Potency result in test [1], in test [18], in test [4], in test [8], in test [9] and in test [17] was “inactive” each time. The Potency entry in [12], in test [20], in test [13], in test [14], in [15] and in [16] was “inactive” throughout.

For the molecule `Nc1cc(S(=O)(=O)O)cc2cc(S(=O)(=O)O)cc(O)c12`, the Potency entry in test [1], in test [18], in test [17], in test [12], in [20] and in [13] was “inactive” throughout. Besides, the Potency result in test [14], in test [15] and in test [16] was “inactive” throughout. Moreover, the Potency entry in test [19] was “inactive and 4.9 µM (active)”.

`CNC1(C)C2CCC(C2)C1(C)C` (configuration not stated): the Potency result in test [1], in test [2], in [3], in test [4], in [5] and in test [6] was “inactive” throughout. Also, the Potency result in [7], in [8], in test [10], in test [12], in [20] and in test [13] was “inactive” in each case. The Potency result in test [14], in test [15] and in test [16] was “inactive” in each case. Besides, the activity change, positive = activation in test [11] (at 42.5 µM (top of the series)) was 0.179% (inactive).

With `COc1cc(C(=S)N2CCOCC2)ccc1O`, the Potency result in test [1], in test [2], in test [3], in test [4], in test [5] and in [6] was “inactive” throughout. Also, the Potency entry in test [7], in test [19], in [8], in [9], in [17] and in test [10] was “inactive” throughout. The Potency entry in test [12], in test [20], in test [13], in [14], in test [15] and in test [16] was “inactive” throughout. Moreover, in [11] (at 42.5 µM (top of the series)), the activity change, positive = activation was -0.619% (inactive).

Take `CCn1cc(C(=O)O)c(=O)c2cc(F)c(N3CCNC(C)C3)c(F)c21` (configuration not stated): the Potency result in test [1], in test [2], in test [3], in [4], in test [5] and in [7] was “inactive” throughout. Also, the Potency entry in [8], in test [10], in test [12], in [20], in [13] and in test [14] was “inactive” throughout. The Potency result in test [15] and in test [16] was “inactive” in each case. Further, in test [11] (at 42.5 µM (top of the series)), the activity change, positive = activation is 3.97% (inactive).
